In the library only some 2.3% were active in any assay of this set; here they are far more common.
Pol kappa inh: blocks human DNA polymerase kappa activity | Potency, µM (series often up to 107 µM), without a hit: at the top dose activity, negative = inhibition, most hits filed as inhibitors | Q9UBT6 | purified Pol kappa, fluorescent DNA synthesis assay, 10 min | 0.53% of 400,000 active | AID 588579; also: % is scaled to controls: 0 for no effect and ±100 for the full control effect
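Fluorescent qHTS in 1536-well format: enzyme (10 nM) and compound sat 15 min at room temperature before 50 nM substrate (final) was added. Signal taken at 0 and 10 min; no-enzyme buffer wells were negative controls.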
POLI inh: blocks human DNA polymerase iota activity; Q9UNA4; Pol iota fluorescent replication assay, 10 min; Potency, µM (doses to about 115 µM), without a hit: at the top dose activity, negative = inhibition, actives largely listed as inhibitors; 1% of 390,000 active; AID 588590
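Pol iota at 10 nM preincubated 15 min with compounds at room temperature; reaction started with fluorescent substrate, 50 nM final. Fluorescence read kinetically at 0 and 10 min; buffer-only wells as negative control.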
WRN helicase inh: WRN helicase (human) inhibition | Potency, µM (titrated, usually from 114 µM), for the others: top-dose activity change, negative = inhibition, actives largely listed as inhibitors | Q14191 | 0.46% of 360,000 active | WRN helicase unwinding, fluorescent forked duplex, kinetic; also: % is scaled to controls: 0 for no effect and ±100 for the full control effect; nearly all actives have a fitted effect of over 55% in size
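Screening of the MLSMR collection measured strand separation of a quenched forked DNA duplex (100 nM) by 20 nM WRN with 2 mM ATP, all final. Compounds were preincubated with enzyme 15 min at room temperature.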
POLB inh: inhibitors of human DNA polymerase beta | P06746 | Pol beta primer extension/strand displacement, fluorescence kinetic | Potency, µM (doses to about 114 µM), inactives show top-dose activity change, negative = inhibition, usual class: inhibitors | 1.3% of 340,000 active | AID 485314; also: % is scaled to controls: 0 for no effect and ±100 for the full control effect
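Reaction started by 50 nM substrate onto compound-treated Pol beta (10 nM, 15 min preincubation, room temperature); plates read at 0 min and 10 min. Normalized concentration-effect data fitted by four-parameter Hill equation.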
Pol eta inh: DNA polymerase eta (human) inhibition. Q9Y253. recombinant Pol eta, fluorescent DNA replication assay. Potency, µM (highest dose often 114 µM), inactives show at the highest dose activity change, negative = inhibition, actives largely listed as inhibitors. 1.2% of 390,000 active. AID 588591; also: % is scaled to controls: 0 for no effect and ±100 for the full control effect
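Fluorescent replication assay: 50 nM final substrate added after a 15 min room-temperature compound preincubation with 10 nM enzyme. Signal taken at 0 min and again at 10 min.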
The depositor's hits bear a star; ? = inconclusive; · = no result shown; [ ] = remark or other dose. Calls follow the shape of the dose curve; as a rule, active = well fitted curve in the direction sought with a large enough effect; inconclusive = small, poorly fitted or top-dose-only effect, or another doubt; inactive = no such curve, though single readings can be large; an effect the other way counts as inactive or inconclusive. Potency is read from the fitted curve at half-maximal effect.

SMILES	Pol kappa inh	POLI inh	WRN helicase inh	POLB inh	Pol eta inh
CCOc1ccc(NC(=O)/C=C\C(=O)N(c2ccc(C(C)C)cc2)C(C(=O)NCc2ccco2)c2ccc(F)cc2)cc1 (stereo unspecified)	-14%[60.1 µM]	32%	·	-11%	-13%
C/C=C(/C)C(=O)Nc1cccc(C2=NOC3(C2)C[C@@H](C(N)=O)N(C(=O)[C@H]2CCC(=O)N2)C3)c1 (stereo partly specified)	-8%	-12%	1%	?	-14%
CC1CCN(C(=O)CSc2nnc(NC(=O)Nc3ccccc3)s2)CC1	-9%[60.1 µM]	11%	·	2%	-8%
O=[N+]([O-])c1ccc(O/N=[N+](\[O-])N2CCCCC2)c([N+](=O)[O-])c1	-22%	35%	·	·	·
COc1ccc(/C=N/Nc2ncnc3c2[nH]c2ccc(C)cc23)c(OC)c1OC	-2%	22%	?	1%	25µM*
c1csc(Cc2nn3c(-c4ccncc4)nnc3s2)c1	40µM*	20µM*	?	32µM*	?
Cc1cccc(OCCSc2nc3ccc(NC(=O)c4cccs4)cc3s2)c1	-6%	3%	·	-21%	-14%
N#CCOc1ccccc1/C=C/c1nc2ccccc2c(=O)[nH]1	-7%	?	-14%	20%	-2%
COC(=O)c1cc(NC(=O)c2ccc3c(c2)N(Cc2cccc(Cl)c2)C(=O)c2ccccc2S3=O)cc(C(=O)OC)c1 (stereo unspecified)	-8%[60.1 µM]	1%	·	46%	-14%
COc1cccc(-c2nn(-c3ccccc3)cc2C(=O)OCC(=O)Nc2ncc(Cl)cc2Cl)c1	-23%	-3%	-19%	-5%[57.1 µM]	5%
CN(C)CCN(C(=O)/C=C/c1cccs1)c1nc2c(F)cc(F)cc2s1	-8%	?	-30%	40µM*	-38%
COC(=O)\C(C(C)=O)=C(/C=C/C=C/N(C)C)N(C)C	?	?	-20%	22µM*	14µM*
CC[C@H](C)[C@H](NC(=O)[C@H](CCC(=O)O)NC(=O)CNC(=O)[C@@H](NC(=O)[C@H](CCC(=O)O)NC(=O)[C@H](CCC(=O)O)NC(=O)[C@H](CC(C)C)NC(=O)CNC(=O)[C@@H]1CCCN1C(=O)[C@H](CCC(=O)O)NC(=O)[C@@H](N)[C@@H](C)O)C(C)C)C(=O)N[C@@H](CCC(=O)O)C(=O)N[C@@H](CCC(N)=O)C(=O)N[C@@H](CCCCN)C(=O)N[C@@H](CCC(N)=O)C(=O)N[C@@H](CC(C)C)C(=O)N[C@@H](CCC(N)=O)C(=O)O	10%[60.1 µM]	·	·	·	·
CCOc1cc(/C=N/Nc2nc3ccccc3[nH]2)cc(Br)c1OCC(=O)N(C)C	-28%	98%	-25%	?	-28%
O=C(c1cc2cc([N+](=O)[O-])ccc2oc1=O)n1cccn1	79µM*	?	-32%[57.1 µM]	32µM*	32µM*
O=C(O)c1cccc(N2C(=O)C3CC=CCC3C2=O)c1 (stereo unspecified)	-3%	1%	-3%	-1%	13%
OCCCCCN=c1cc(-c2ccccc2)oc2ccc(Cl)cc12	-25%	-23%	-21%	35µM*	-23%
Cc1cc(C)n(-c2nc(C)c(C)c(=O)n2CC(=O)Nc2ccc(OC(F)(F)F)cc2)n1	-4%[60.1 µM]	-11%	·	-8%	-13%
O=C(CNC(=O)c1cccc(F)c1)N/N=C/c1cc(Br)ccc1OC(=O)/C=C/c1ccco1	-9%[60.1 µM]	?	-23%	35µM*	9%
CCOC(=O)c1c(N)sc(N)c1C(=O)OCC	-14%	9%	?	0%	-20%
CCC1CCCCN1C(=O)CSc1nc(-c2ccc(OC)cc2)cc(C(F)(F)F)n1 (stereo unspecified)	-9%	-12%	·	4%	-26%
C#CCOCCOCCOCCNc1nc(N2CCN(C(=O)CCCCCCCCCCNC(=O)[C@@H](CCSC)n3cc(CCO)nn3)CC2)nc(N2CCN(C(=O)CCCCCCCCCCNC(=O)[C@H](CCCN=C(N)N)n3cc(C[C@@H](C)CC)nn3)CC2)n1	-19%	?	50µM*	·	79µM*
CC1CCC(NC(=O)c2ccc3c(c2)N(Cc2ccccc2F)C(=O)c2ccccc2S3)CC1 (stereo unspecified)	-10%[60.1 µM]	9%	·	?	-11%
CCN(C/C=C/C#CC(C)(C)C)Cc1cccc(OCc2cc(-c3ccsc3)cs2)c1	10%[60.1 µM]	·	·	·	·
CCCCn1c(-c2ccco2)nc2ccccc2c1=O	1%	29%	9%	0%	-10%
SMILES	Pol kappa inh	POLI inh	WRN helicase inh	POLB inh	Pol eta inh
CCCNC1=C(N(C(C)=O)c2cccc(F)c2)C(=O)c2ccccc2C1=O	0%	79µM*	-14%[57.1 µM]	18%	-15%
CC(C)CCNC(=O)c1ccc2c(c1)NC(=O)C(CS(=O)(=O)Cc1cccc(Br)c1)N2 (stereo unspecified)	-11%	?	·	10µM*	-19%
COc1ccc(CCn2c(-n3nc(C)cc3C)nc3c2c(=O)[nH]c(=O)n3C)cc1	0%	-4%	79µM*	·	-21%
CCOC(=O)C(C(C)=O)c1c(Br)c(O)c(O)c2c(C(=O)c3ccc(C)cc3)coc12 (stereo unspecified)	50µM*	25µM*	-25%	-6%	-17%
Cc1ccc(S(=O)(=O)N(CC(O)Cn2c3ccccc3c3ccccc32)c2cccc(C(N)=O)c2)cc1 (stereo unspecified)	-10%	-22%	·	0%	-8%
CC(=O)Nc1ccc(S(=O)(=O)Nc2nc3nc(-c4ccccc4)cc(-c4ccccc4)n3n2)cc1	79µM*	?	-12%	32%	-4%
CS(=O)(=O)c1ccc(C(=O)OCC(=O)NCc2cccs2)cc1[N+](=O)[O-]	-12%	?	-8%[11.6 µM]	·	45µM*

From PubChem
